Experimental data from PubChem BioAssay (NCI).
This is part of a sample that, as a whole, favours compounds with a hit. Of some 83,000 tested, about 20% had one in any assay.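 Assay: single dose, 48 h. Readout: percent growth (0 = no net growth; negative = cell death). Active: <10.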 Values without a mark were called inactive. Active and inactive are the calls of the source.

Experiments:
Assay in all cases: NCI-60 one-dose screen, 48 h (100 = growth as untreated, 0 = no growth, -100 = all killed)
Conditions in all cases: 10 µM unless noted
[1] = system: SK-MEL-2 melanoma
[2] = system: EKVX NSCLC
[3] = system: SN12C renal
[4] = system: UO-31 renal
[5] = system: TK-10 renal
[6] = system: ACHN renal
[7] = system: CAKI-1 renal
[8] = system: A498 renal
[9] = system: MOLT-4 leukemia
[10] = system: SR leukemia
[11] = system: RPMI-8226 leukemia
[12] = system: OVCAR-8 ovarian
[13] = system: OVCAR-5 ovarian
[14] = system: OVCAR-4 ovarian
[15] = system: SK-OV-3 ovarian
[16] = system: IGROV1 ovarian
[17] = system: OVCAR-3 ovarian
[18] = system: HS 578T breast
[19] = system: NCI/ADR-RES ovarian

Structure (SMILES): N#CC1=C(c2ccc(Br)cc2)NC(SCC(=O)c2ccc(Br)cc2)NC1=O (configuration not stated)
- growth [1]: 98%
- growth [2]: 104%
- growth [3]: 109%
- growth [4]: 89.9%
- growth [5]: 118%
- growth [6]: 109%
- growth [7]: 97.1%
- growth [8]: 80.1%
- growth [9]: 92%
- growth [10]: 101%
- growth [11]: 107%
- growth [12]: 103%
- growth [13]: 101%
- growth [14]: 101%
- growth [15]: 110%
- growth [16]: 114%
- growth [17]: 102%
- growth [18]: 97%
- growth [19]: 107%

Structure (SMILES): COc1ccc2c(c1)CCCN2c1c2ccccc2nc2ccccc12
- growth [1]: 35.4%
- growth [2]: 45%
- growth [3]: 39.5%
- growth [4]: 29.8%
- growth [5]: 48.2%
- growth [6]: 24.5%
- growth [7]: 27.8%
- growth [8]: -4.56% (active)
- growth [9]: 15.4%
- growth [10]: 12.5%
- growth [11]: 20.5%
- growth [12]: 16.6%
- growth [13]: 28.3%
- growth [14]: 30.4%
- growth [15]: 37.5%
- growth [16]: 32.7%
- growth [17]: -21.7% (active)
- growth [18]: 10.4%
- growth [19]: 0.746% (active)

Structure (SMILES): COc1ccc2occ(C3=C(c4c[nH]c5ccccc45)C(=O)N(O)C3=O)c2c1
- growth [1]: 102%
- growth [2]: 93.1%
- growth [3]: 95.9%
- growth [4]: 61.9%
- growth [5]: 126%
- growth [6]: 95.3%
- growth [7]: 83.6%
- growth [8]: 118%
- growth [9]: 102%
- growth [10]: 57.2%
- growth [11]: 66.7%
- growth [12]: 90.5%
- growth [13]: 104%
- growth [14]: 112%
- growth [15]: 88.7%
- growth [16]: 91.3%
- growth [17]: 98.9%
- growth [18]: 95.7%
- growth [19]: 99.1%

Structure (SMILES): N#CC1=C(/N=C/c2ccccc2)Oc2c(ccc3ccccc23)C1c1ccccc1 (configuration not stated)
- growth [1]: 45.7%
- growth [2]: 34.6%
- growth [3]: 37.8%
- growth [4]: 32%
- growth [5]: 45.2%
- growth [6]: 34.3%
- growth [7]: 24%
- growth [8]: 16.3%
- growth [9]: 19.8%
- growth [10]: 19.2%
- growth [11]: 11%
- growth [12]: 12.5%
- growth [13]: 28.8%
- growth [14]: 62.7%
- growth [15]: 23.8%
- growth [16]: 25.1%
- growth [17]: -2.72% (active)
- growth [18]: 18.5%
- growth [19]: 1.37% (active)

Structure (SMILES): COc1ccc2[nH]c(O)c(/C=c3/cc4c(c(-c5ccc(F)c(OC)c5)n3)=Nc3ccccc3-4)c2c1
- growth [1]: 96.3%
- growth [2]: 89.5%
- growth [3]: 88.6%
- growth [4]: 74.7%
- growth [5]: 87.2%
- growth [6]: 52.2%
- growth [7]: 88.3%
- growth [8]: 69.6%
- growth [9]: 1.77% (active)
- growth [10]: 2.4% (active)
- growth [11]: -20.4% (active)
- growth [12]: 60.4%
- growth [13]: 93.9%
- growth [14]: 6.42% (active)
- growth [15]: 107%
- growth [16]: 84.6%
- growth [17]: -34.4% (active)
- growth [18]: 84.7%
- growth [19]: 32.7%

Structure (SMILES): CC1(C)OC2C(CO[Si](C)(C)C(C)(C)C)OC(n3c(I)c(C#C[Si](C)(C)C)c(=O)[nH]c3=O)C2O1 (configuration not stated)
- growth [1]: 82.1%
- growth [2]: 109%
- growth [3]: 85.7%
- growth [4]: 86.6%
- growth [5]: 109%
- growth [6]: 107%
- growth [7]: -8.73% (active)
- growth [8]: 102%
- growth [9]: 13.4%
- growth [10]: 63.6%
- growth [11]: -12.2% (active)
- growth [12]: 88.6%
- growth [13]: 92.6%
- growth [14]: -68.4% (active)
- growth [15]: 111%
- growth [16]: 96.7%
- growth [17]: -41.1% (active)
- growth [18]: 3.19% (active)
- growth [19]: 82.7%

Structure (SMILES): CC(CN1CCCCC1)C(=O)c1ccccc1 (configuration not stated)
- growth [1]: 102%
- growth [2]: 104%
- growth [3]: 105%
- growth [4]: 92.4%
- growth [5]: 96.7%
- growth [6]: 107%
- growth [7]: 101%
- growth [8]: 84%
- growth [9]: 106%
- growth [10]: 97.3%
- growth [11]: 78%
- growth [12]: 102%
- growth [13]: 101%
- growth [14]: 114%
- growth [15]: 106%
- growth [16]: 109%
- growth [17]: 109%
- growth [18]: 103%
- growth [19]: 108%

Structure (SMILES): CC(=O)N1N=C(c2ccc(Nc3nc(Nc4ccc(F)cc4)nc(Nc4ccc(F)cc4)n3)cc2)CC1c1cccc([N+](=O)[O-])c1 (configuration not stated)
- growth [1]: 62.5%
- growth [2]: 90.2%
- growth [3]: 98.1%
- growth [4]: 73%
- growth [5]: 104%
- growth [6]: 93%
- growth [7]: 124%
- growth [8]: 78.9%
- growth [9]: 8.35% (active)
- growth [10]: 22.4%
- growth [11]: 19.8%
- growth [12]: 91.6%
- growth [13]: 75.5%
- growth [14]: 47.8%
- growth [15]: 110%
- growth [16]: 76.9%
- growth [17]: 235%
- growth [18]: 96.5%
- growth [19]: 67.2%
